Among all 13,000 compounds or so, about 3,200 (25%) showed an effect of 50% or more. The list shows a part of the results.

For this experiment, the system named is P. falciparum stage V gametocytes. Set-up: BacTiter-Glo ATP luminescence viability of purified stage V gametocytes in 384-well plates, per cent inhibition versus DMSO. To be noted: 48 h, 5 µM; inhibitor.
Take `CCOc1cc(O)c(-c2nc(N)ncc2-c2ccc3c(c2)OCCO3)cc1CC` [TCMDC-125234]: the “% Inhibition” value is on record as 11.3%. As to `O=C(NCCc1cccc(Cl)c1Cl)c1ccc(N2CCN(c3ccncc3)CC2)nc1` [TCMDC-134587], the “% Inhibition” value is recorded as 10.14%. In the case of `COC(=O)c1ccc(CC(C)NCC(O)c2cccc(C(F)(F)F)c2)cc1F` (stereo not shown) [TCMDC-131519], the “% Inhibition” value was found to be 6.156%.

On to `COc1c(C2CCN(CCCCNC(=O)c3cccc(-c4ccc(C(F)(F)F)cc4)c3)CC2)ccc2c1CCCC2` [TCMDC-138701], for which the “% Inhibition” value is 48.96%. For the molecule `COc1cc(C(=O)N2C(c3nccs3)C(C(=O)N(OC)C(C)c3ccccc3)CC2(CC(C)C)C(=O)OC(C)(C)C)ccc1C(C)(C)C` (stereo not shown) [TCMDC-135187], the “% Inhibition” value stood at 35.9%. Consider `Oc1ccc(CCNCCCCCCNCCCc2ccc(Cl)cc2)cc1O` [TCMDC-131264], for which the “% Inhibition” value came out at 107.9%. In the case of `O=c1cc(NCCCNCc2ccc(Cl)c(Cl)c2)[nH]c2cc(Cl)ccc12` [TCMDC-139401], the “% Inhibition” value came out at 50.55%.

Regarding `Cc1cccc2nc(-c3cccc(-c4cccc(CNCC5CCCO5)c4)c3)[nH]c12.O=C(O)C(F)(F)F` (stereo not shown) [TCMDC-133104], the “% Inhibition” value amounted to 76.66%. On to `N#Cc1ccc(-c2ccc(C(=O)NCCCCN3CCC(c4ccc5c(c4OCC(N)=O)CCCC5)CC3)cc2)cc1` [TCMDC-138803], for which the “% Inhibition” value is 73.12%. As for `CC(CN(C)C)Oc1ccc2[nH]c(-c3cccc(OCc4ccccc4)c3)nc2c1C#N` (stereo not drawn) [TCMDC-133767], the “% Inhibition” value is on record as 6.337%. Turning to `Cc1ccccc1N1CCN(c2ccc(C(=O)Nc3ccccc3)cc2)CC1` [TCMDC-134565], the “% Inhibition” value is listed as 28.84%. On to `CC(=O)c1ccc(NC(=O)NNC(=O)c2ccc(CCN3CCC(c4nc(COCC(F)(F)F)c(-c5ccc(F)cc5)o4)CC3)cc2)cc1` [TCMDC-131905], for which the “% Inhibition” value is recorded as -7.106%. For the molecule `c1cc2[nH]c(CCc3nc4cc(C5=NC6CCCCC6N5)ccc4[nH]3)nc2cc1C1=NC2CCCCC2N1` (stereo not shown) [TCMDC-137238], the “% Inhibition” value came to -12.99%. On to `Cc1nnc(N2C(=N)SC(=Cc3ccc(-c4ccc(OC(F)(F)F)cc4)o3)C2=O)s1` [TCMDC-124487], for which the “% Inhibition” value is 0.8925%. With `OCCOCn1cnc2cnc(N[C@H]3OC[C@H](O)[C@@H](O)[C@@H]3O)nc21` [TCMDC-138106], the “% Inhibition” value was 14.1%. Regarding `O=C(NCCN1CCC(NC(=O)c2ccc(-c3ccccn3)s2)CC1)c1ccc(Cl)c(Cl)c1` [TCMDC-141947], the “% Inhibition” value was -22.55%. For the molecule `O=C(COc1ccccc1Cc1ccccc1)Nc1cc(Cl)ccc1-n1cncn1` [TCMDC-125098], the “% Inhibition” value was -48.08%. Consider `O=C(c1cc(-c2ccccc2)n[nH]1)N1CCN(S(=O)(=O)c2ccc(Cl)s2)CC1` [TCMDC-124697], for which the “% Inhibition” value is given as 44.38%. Turning to `COc1cccc(C2=CC(C)(C)Oc3cc(OCCN(C)C)ccc32)c1` [TCMDC-131403], the “% Inhibition” value is 8.416%.

The % Inhibition is the relative decrease from the control value, in per cent.
